USP17 block: inhibitors of human USP17 deubiquitinase | purified USP17, Ub-rhodamine cleavage fluorescence, 3 h | inhibition, % at 50 µM | actives 6.5% (n = 47,000) | AID 1645855, 2021 | Ubiquitin carboxyl-terminal hydrolase 17-like protein 5 (Homo sapiens), A8MUK1
USP28 block: inhibitors of human USP28 deubiquitinase; inhibition, % at 25 µM; Ubiquitin carboxyl-terminal hydrolase 28 (Homo sapiens), Q96RU2; actives 3% (n = 47,000); AID 1645857, 2021; purified USP28, Ub-rhodamine cleavage fluorescence, 30 min
USP30 block: inhibitors of human USP30 deubiquitinase. actives 5.3% (n = 47,000). Ubiquitin carboxyl-terminal hydrolase 30 (Homo sapiens), Q70CQ3. AID 1645860, 2021. inhibition, % at 25 µM. purified USP30, Ub-rhodamine cleavage fluorescence
OTUD3 inh: inhibitors of human OTUD3 deubiquitinase; OTU domain-containing protein 3 (Homo sapiens), Q5T2D3; purified OTUD3, Ub-rhodamine fluorescence, 2 h; inhibition, % at 25 µM; actives 0.7% (n = 47,000); AID 1645858, 2021
Target sequence (Q5T2D3 whole entry, looked up, the tested form may be a part): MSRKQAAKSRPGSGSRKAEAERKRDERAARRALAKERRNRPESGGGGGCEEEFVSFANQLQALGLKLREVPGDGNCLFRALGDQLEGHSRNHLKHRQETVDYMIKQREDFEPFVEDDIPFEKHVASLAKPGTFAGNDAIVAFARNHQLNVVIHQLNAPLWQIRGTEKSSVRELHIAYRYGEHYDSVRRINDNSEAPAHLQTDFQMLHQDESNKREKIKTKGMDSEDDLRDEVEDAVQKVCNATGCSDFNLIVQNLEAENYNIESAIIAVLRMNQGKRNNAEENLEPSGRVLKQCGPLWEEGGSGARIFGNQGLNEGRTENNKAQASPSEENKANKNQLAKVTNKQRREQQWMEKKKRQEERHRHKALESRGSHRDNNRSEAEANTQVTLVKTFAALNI
Starred values were filed as active, the others as inactive; . = no result shown. Shown are actives, neighbours in structure and some others; about 11% of the full set was active somewhere. Cut-off read from the data, not from the text of the source: active = inhibition above about 30%; inactive = the rest.

SMILES	USP17 block	USP28 block	USP30 block	OTUD3 inh
CN(C)c1ccc(NC(=O)CSc2nnc(-c3ccc(S(=O)(=O)N4CCOCC4)cc3)n2C)cc1	1.4	7.0	44.7*	-10.7
Cc1ccc2c(c1)OCC(=O)N2Cc1nc(-c2ccc(F)cc2)no1	-35.9	-12.1	-47.8	-5.0
Cc1ccc(-n2nnc(C(=O)Nc3ccccc3F)c2C)cc1C	56.1*	.	.	4.4
COc1cccc(-n2nnc(C(=O)Nc3ccc(Cl)cc3)c2C)c1	12.0	-0.1	14.4	-5.6
CCc1ccc(-c2cc3c(=O)n(Cc4nc(-c5ccccn5)no4)ccn3n2)cc1	31.2*	-7.2	-94.7	-11.4
Cc1ccc2c(Nc3ccc(C#N)cc3)c(C(=O)N3CCCCC3)cnc2n1	-103.9	-105.2	-322.7	-68.4
Cc1ccc(CSc2nc3nc4c(cn3n2)C(=O)CCC4)cc1	12.3	.	.	4.8
Cn1c(SCc2c(F)cccc2Cl)nnc1-c1ccc2c(c1)OCCCO2	6.7	11.5	32.5*	12.2
CCC(C(=O)Nc1ncc2c(n1)CC(c1ccc(F)cc1)CC2=O)c1ccccc1 (centres undefined)	19.7	31.6*	33.8*	21.0
COc1cccc(C(=O)Nc2nc(-c3ccco3)c(-c3ccco3)s2)c1	43.6*	0.0	-169.8	24.9
CCn1c(SCCOc2ccccc2)nnc1-c1ccc2c(c1)OCCO2	0.8	30.8*	17.9	4.1
CC(=O)N[C@@]12CCN(CC(=O)Nc3cccc(C)c3C)C[C@@H]1[C@@H](c1ccccc1)N(C(C)=O)C2	6.0	1.0	9.8	10.2
O=C(Cn1c(=O)n(Cc2ccccc2)c(=O)c2cc(Cl)ccc21)NCc1ccco1	-10.4	-5.3	-38.5	-1.7
O=C(CSc1ccc2nnc(-c3ccncc3)n2n1)Nc1cccc(C(F)(F)F)c1	47.3*	-0.6	-10.6	-4.1
CCOc1ccc(NC(=O)N2CCCC(CN3CCc4ccccc4C3)C2)cc1 (centres undefined)	-3.0	9.4	6.9	0.7
Cc1ccc(OCC(=O)Nc2cc(NC(=O)c3ccco3)ccc2C)cc1C	60.0*	45.2*	66.1*	-2.0
Cn1cc2c(n1)c(=O)n(Cc1ccc(F)cc1)c(=O)n2CC(=O)NCc1ccco1	-38.0	-15.0	-64.8	-4.3
N#Cc1c(-c2ccccc2)ccn(Cc2cccc(C(F)(F)F)c2)c1=O	52.9*	16.5	44.0*	2.6
COc1ccccc1OCc1nnc(SCC(=O)c2ccc(F)cc2)n1C	-0.1	-3.8	0.4	0.0
CSc1ccccc1C(=O)Nc1sc2c(c1C(N)=O)CCCCC2	37.6*	28.7	-2.3	7.1
CCCCCCCCCCCCCCCC(=O)NC(CCC(=O)O)C(=O)NC(CCCN)C(=O)NC1Cc2ccc(cc2)OC(=O)C(C(C)CC)NC(=O)C(Cc2ccc(O)cc2)NC(=O)C(CCC(N)=O)NC(=O)C2CCCN2C(=O)C(C(C)C)NC(=O)C(CCC(=O)O)NC(=O)C(C(C)O)NC1=O (centres undefined)	15.1	12.5	-4.6	21.4
Cc1cccc(O)c1C(=O)OC(C)c1cccc2nc3c(C(=O)O)cc4c(c3nc12)C(C)c1cccc2c1N4c1cccc(C(=O)O)c1N2 (centres undefined)	99.6*	100.4*	101.5*	100.8*
N#Cc1ccc(C(=O)Nc2cnc(N3CCCCCC3)nc2)cc1	52.7*	.	.	0.0
CN(C)c1cccc(-c2nc(-c3cn(Cc4ccccc4)nn3)no2)c1	10.4	12.2	15.1	0.2
COc1ccc(CCNC(=O)c2ccc(Cn3c(=O)c4ccccc4n(Cc4cc(=O)n5ccccc5n4)c3=O)cc2)cc1OC	66.1*	29.5	50.2*	4.6
SMILES	USP17 block	USP28 block	USP30 block	OTUD3 inh
O=C(CSc1ccc2nnc(-c3cccc(F)c3)n2n1)N1CCCc2ccccc21	62.6*	44.5*	72.9*	39.8*
COc1ccc(OC)c(-c2cn3ccn(-c4ccc5c(c4)CCC5)c(=O)c3n2)c1	.	21.5	50.9*	2.0
Cc1cc2nc(NC(=O)NC3CCCCC3)sc2cc1C	-39.0	13.6	35.8*	24.9
Cc1ccc(CN2CCc3nc4cc(C5CC5)[nH]n4c(=O)c3C2)s1	0.4	15.3	32.1*	11.4
COc1ccccc1CNC(=O)CCn1c(=O)c2ccccc2n(Cc2ccccc2C#N)c1=O	40.2*	12.5	22.7	13.5
COCc1cc(Sc2ccc(OC)cc2)nc(-c2ccccc2)n1	0.7	0.5	2.7	2.9
